A selection: hits, their analogues and other compounds. The true share with any hit is near 7.9%.
HT1080 IDH1KD tx = toxicity to HT-1080 IDH1 knockdown cells (counter line); HT-1080 IDH1 knockdown viability, ATP luminescence, 48 h; Potency, µM (highest dose often 46.1 µM), hits mostly cytotoxic; 360,000 tested, 2% active
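IDH1KD HT-1080 cells, 750/well, RPMI + 5% FBS; compound pinned after 2 h settling; 48 h, 37 °C; CellTiter-Glo luminescence; % activity normalised to DMSO and no-cell wells; curves fitted, classed by r2 and efficacy.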
KB-V1 MDR tox = kills drug-selected multidrug resistant KB-V1 cells; KB-V1 MDR cells viability, CellTiter-Glo, 72 h; Potency, µM (highest dose often 46.1 µM), usual class: cytotoxic; 400,000 tested, 3.4% active; AID 1347076; also: nearly all actives have a fitted effect of over 60% in size
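KB-V1 cells (P-gp-expressing MDR subline of KB-3-1) in phenol-red-free DMEM with 10% FBS were exposed to library compounds over a concentration series for 72 h at 37 degrees C. Viability read by CellTiter-Glo luminescence; concentration-effect curves fitted after normalization.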
HT1080NT lethal = kills 2HG-producing HT-1080-NT fibrosarcoma cells; HT-1080-NT fibrosarcoma viability, CellTiter-Glo ATP luminescence, 48 h; Potency, µM (series often up to 46.1 µM), actives largely listed as cytotoxic; 360,000 tested, 1.6% active; AID 686970;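 also: NT is the 2HG producing partner of a matched IDH1 knockdown line; nearly all actives have a fitted effect of over 55% in size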
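Fibrosarcoma NT cells, 750 per well in 5% FBS RPMI, were exposed to compound for 48 hours. Viability: CellTiter-Glo luminescence.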
SW480 rereplic = induces DNA re-replication in SW480 colon adenocarcinoma cells. AID 624297. SW480 DNA re-replication, Hoechst DNA content imaging, 48 h. 340,000 tested, 1.8% active. Potency, µM (titrated, usually from 46.1 µM), actives largely listed as activators; also: nearly all actives have a fitted effect of over 55% in size
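Image-based DNA-content assay: after two days of treatment, nuclei were labelled with the DNA dye Hoechst and imaged, and hits were compounds raising the count of nuclei showing high fluorescence intensity.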
MCF10A rerep = induces DNA re-replication in MCF 10a normal breast cells. MCF 10A DNA re-replication, Hoechst nuclear intensity, 48 h. 350,000 tested, 2.9% active. AID 624296. Potency, µM (top dose mostly 46.1 µM), usual class: activators; also: nearly all actives have a fitted effect of over 50% in size
KB-3-1 cytotox = KB-3-1 parental cell cytotoxicity | KB-3-1 viability, CellTiter-Glo ATP luminescence, 72 h | Potency, µM (highest dose often 46.1 µM), actives largely listed as cytotoxic | 400,000 tested, 1.4% active | AID 1347075; also: nearly all actives have a fitted effect of over 60% in size
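Here the drug-naive KB-3-1 line serves as comparator for MDR sub-line selectivity; cells received compound titrations, 72 h at 37 °C, then CellTiter-Glo readout.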
Large screens that a line does not name were inactive; ! = not confirmed by another sample. Calls follow the shape of the dose curve; as a rule, active = well fitted curve in the direction sought with a large enough effect; inconclusive = small, poorly fitted or top-dose-only effect, or another doubt; inactive = no such curve, though single readings can be large; an effect the other way counts as inactive or inconclusive.

Cc1sc2ncnc(N3CCN(S(=O)(=O)c4ccccc4)CC3)c2c1C	KB-V1 MDR tox 7.31µM
Cc1cc(C)cc(NC(=O)CSc2nc(=O)n(CCCN3CCOCC3)c3c2CCCC3)c1	MCF10A rerep inconclusive
COC(=O)C1OC(OC2CC[C@]3(C)C(CC[C@@]4(C)[C@@H]3CC=C3[C@@H]5CC(C)(C)CC[C@]5(C(=O)OC5OC(CO)C(O)C(O)C5O)CC[C@]34C)C2(C)C)C(O)C(O)C1O[C@H]1OCC(O)C(O)C1O (stereo partly specified)	HT1080 IDH1KD tx inconclusive, HT1080NT lethal inconclusive, MCF10A rerep inconclusive
CN(C)c1ccc(CC(=O)N2CCCCC2c2cc(C(=O)Nc3ccccc3Cl)no2)cc1 (stereo unspecified)	HT1080 IDH1KD tx inconclusive, HT1080NT lethal 32.6µM (no result: SW480 rereplic, MCF10A rerep)
CCCN(Cc1cc2cc(C)ccc2[nH]c1=O)C(=O)c1cccc(Cl)c1	KB-3-1 cytotox inconclusive (no result: HT1080 IDH1KD tx, HT1080NT lethal, SW480 rereplic, MCF10A rerep)
O=S(=O)(Nc1cccc(-c2cn3cccnc3n2)c1)c1ccc(F)cc1	KB-V1 MDR tox 21µM
CCOc1ccc(CCN2C(=S)N([C@@H](CC(C)C)CN3CCCC3CN3C(=S)NC[C@@H]3CC(C)C)C[C@@H]2CC(C)C)cc1 (stereo partly specified)	SW480 rereplic inconclusive
O=C(Cc1ccc(Cl)cc1)c1c[nH]c(C(=O)NCCCn2ccnc2)c1	MCF10A rerep 1.8µM
COc1ccc(C(C#N)=Cc2ccc(NC(C)=O)cc2)cc1	SW480 rereplic inconclusive, MCF10A rerep 16µM
CCC(=O)Nc1ccc(N2CCN(C(=O)c3cccs3)CC2)cc1	none
COc1cc2[nH]cc(C(=O)NCc3cccs3)c(=O)c2cc1OC	HT1080 IDH1KD tx inconclusive, HT1080NT lethal 20µM
Cc1ccc(C)c(S(=O)(=O)Nc2cc(SCC(=O)O)c(O)c3ccccc23)c1	HT1080 IDH1KD tx 18µM, KB-V1 MDR tox inconclusive, HT1080NT lethal 23µM, SW480 rereplic inconclusive, MCF10A rerep inconclusive, KB-3-1 cytotox inconclusive
CN(C)C(CNC(=O)C1CCN(S(=O)(=O)c2ccc(Cl)cc2)CC1)c1ccccc1 (stereo unspecified)	none
COc1ccc(O)c(/C=C2/SC(=S)N(Cc3ccccc3)C2=O)c1	KB-V1 MDR tox inconclusive, MCF10A rerep 13µM, KB-3-1 cytotox inconclusive
CCCC(=O)Nc1cc(Cl)ccc1N1CCN(C(=O)CC)CC1	KB-V1 MDR tox inconclusive, MCF10A rerep 18µM
COc1cccc(N2CCN(S(=O)(=O)c3cc4c(cc3Cl)NC(=O)CO4)CC2)c1	none
CC(C)C1NC(C(=O)O)Cc2c1[nH]c1ccccc21 (stereo unspecified)	KB-3-1 cytotox inconclusive
CCOC(=O)N1CCN(C(=S)Nc2cccc(C)c2)CC1	KB-V1 MDR tox 18.4µM
CN(C)c1ccc(NC(=O)Nc2ccc3c(c2)c(=O)n(C)n3-c2ccccc2)cc1	HT1080 IDH1KD tx inconclusive, HT1080NT lethal 16µM (no result: SW480 rereplic, MCF10A rerep)
COCCn1c(=N)c(C(=O)NCCc2ccc(OC)cc2)cc2c(=O)n3cccc(C)c3nc21	SW480 rereplic inconclusive, MCF10A rerep inconclusive
COc1cccc(C2CC(=O)Nc3cc(OC)c(OC)cc32)c1 (stereo unspecified)	SW480 rereplic inconclusive
CC(NS(=O)(=O)c1ccccc1)C(c1cccs1)N1CCN(c2ccccc2)CC1 (stereo unspecified)	HT1080 IDH1KD tx inconclusive, KB-V1 MDR tox 6.51µM, HT1080NT lethal inconclusive, MCF10A rerep inconclusive, KB-3-1 cytotox inconclusive
COC(C(=O)Nc1ccc(S(=O)(=O)Nc2ccc(F)cc2)cc1)c1ccccc1 (stereo unspecified)	HT1080 IDH1KD tx inconclusive, HT1080NT lethal inconclusive, SW480 rereplic inconclusive
O=C(C=Cc1ccccc1)Nc1ccccc1	KB-3-1 cytotox inconclusive
N#Cc1cccc(-c2csc(C(O)(c3ccccc3)C(F)(F)F)n2)c1 (stereo unspecified)	HT1080 IDH1KD tx 16µM, KB-V1 MDR tox inconclusive, HT1080NT lethal inconclusive, KB-3-1 cytotox inconclusive (no result: SW480 rereplic, MCF10A rerep)
COC(CNc1ncnc2sc(-c3ccccc3)cc12)OC	none
Cc1ccc(O)c(/C=N/NC(=O)CN2CCCC2)c1	HT1080 IDH1KD tx inconclusive, KB-V1 MDR tox inconclusive
CCC(C)NC(=O)c1ccc(COc2ccccc2Cl)cc1 (stereo unspecified)	KB-V1 MDR tox 20.6µM
Cc1ccccc1-c1ccc(Nc2ccc(N3CCOCC3)cc2)nn1	KB-V1 MDR tox 21µM
O=[N+]([O-])c1ccc(CS(=O)c2ccccc2)cc1 (stereo unspecified)	KB-V1 MDR tox inconclusive
CCNC(=S)N/N=C/c1cccc(C)c1	none
Cc1cc(C)c2c(c1)cc(C)c1nnc(SCC(=O)Nc3ccc(S(=O)(=O)N4CCCCC4)cc3)n12	KB-V1 MDR tox 18µM
O=[N+]([O-])c1cccc(SSc2cccc([N+](=O)[O-])c2)c1	HT1080 IDH1KD tx 18µM, HT1080NT lethal 18µM, SW480 rereplic 18µM, MCF10A rerep inconclusive
COc1ccc(CCNC(=O)CCCCCn2c(=O)[nH]c3cc(OC)c(OC)cc3c2=O)cc1OC	none (no result: HT1080 IDH1KD tx, HT1080NT lethal, SW480 rereplic, MCF10A rerep)
COc1cccc(NC(=O)[C@@H]2CCCN2C(=O)C2CCN(S(=O)(=O)c3ccc(C)cc3)CC2)c1	KB-V1 MDR tox 18µM, HT1080NT lethal inconclusive
CCOc1cc(/C=C(/C#N)C(=O)Nc2ccc(O)cc2)cc(Br)c1O	HT1080 IDH1KD tx 2.31µM, KB-V1 MDR tox inconclusive, HT1080NT lethal 1.84µM, SW480 rereplic 2.06µM, MCF10A rerep 0.184µM, KB-3-1 cytotox 1.03µM

Screens as filed in PubChem BioAssay.
